Experimental findings from the supplement of paper PMC9588786 are described below.

Counter-ions that a name gives are not always drawn. ± gives the standard deviation of the averaged measurements.
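Also: viability read as CCK-8 absorbance at 450 nm in cells co-exposed to the GPX4 inhibitor RSL3, relative to a 0.01% DMSO vehicle control.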

The test system of this test is HT-1080. Kind of test: relative cell viability with RSL3 co-treatment (fraction of control); higher = stronger protection from RSL3-induced ferroptosis (higher viability). Conditions: 10 µM.
As to `N#Cc1c(O)c2c(-c3ccc(-c4ccccc4O)cc3)csc2[nH]c1=O`, the relative cell viability is 0.793 ± 0.046. Next, `Cc1[nH]c(/C=C2\C(=O)Nc3ccccc32)c(C)c1CCC(=O)O` [Orantinib (TSU-68, SU6668)]: 0.903 ± 0.057; `CC(C)(C#N)c1ccc(N2C(=O)OCc3cnc4ccc(-c5cnc6ccccc6c5)cc4c32)cc1`: 0.45 ± 0.18. The result for `O=C(NC(NC(=S)Nc1ccc(F)c([N+](=O)[O-])c1)C(Cl)(Cl)Cl)C(c1ccccc1)c1ccccc1` (stereo not drawn) reads 0.62 ± 0.095; that for `CN1CC[C@H](c2c(O)cc(O)c3c(=O)cc(-c4ccccc4Cl)oc23)[C@H](O)C1` [Flavopiridol (Alvocidib)], 0.49 ± 0.13. `COc1cc2ncnc(Nc3ccc(O)c(Br)c3)c2cc1OC`: the relative cell viability came out at 0.8167 ± 0.0058.

As for `CC(C)CC(=O)Nc1n[nH]c2c1CN(C(=O)C1CCN(C)CC1)C2(C)C`, the relative cell viability turned out to be 0.78 ± 0.069.

For the compound `O=C(O)CCC(=O)Nc1ccc(Br)cn1` [Bikinin], the relative cell viability was found to be 0.723 ± 0.14. Next, `CC[C@H](Nc1ncnc2[nH]cnc12)c1nc2cccc(F)c2c(=O)n1-c1ccccc1` [Idelalisib (CAL-101, GS-1101)]: 0.753 ± 0.031; `C=CC(=O)Nc1cccc(Sc2nc(Nc3ccc(N4CCN(C)CC4)cc3)ncc2Cl)c1`: 0.423 ± 0.035. The result for `O=C(O)C(Cc1ccccc1[N+](=O)[O-])=NNc1nc(-c2ccc(Cl)c(Cl)c2)cs1` (mixture of isomers) reads 1.27 ± 0.046. The result for `O=C(O)[C@]1(Cc2cccc(Nc3nccs3)n2)CC[C@@H](Oc2cccc(Cl)c2F)CC1` reads 1.02 ± 0.14; that for `C[C@]1(O)C[C@@H](c2nc(-c3ccc4ccc(-c5ccccc5)nc4c3)c3c(N)nccn32)C1` [Linsitinib (OSI-906)], 0.587 ± 0.029; that for `COc1ccc(C(=O)Nc2sc3c(c2C(N)=O)CCCC3)cc1OC`, 0.66 ± 0.087. On to `N#CC[C@H](C1CCCC1)n1cc(-c2ncnc3[nH]ccc23)cn1`, for which the relative cell viability was 0.897 ± 0.083. Take `CN1CC[C@H](c2c(O)cc(O)c3c(=O)cc(-c4ccccc4Cl)oc23)[C@H](O)C1` [Flavopiridol HCl]: the relative cell viability worked out at 0.763 ± 0.17.

Regarding `Cc1ccc(F)c(NC(=O)Nc2ccc(-c3cccc4[nH]nc(N)c34)cc2)c1` [Linifanib (ABT-869)], the relative cell viability turned out to be 0.36 ± 0.046. The result for `CN1CCN(c2cccc(Nc3nc4c(-c5ccc(S(C)(=O)=O)cc5)cccn4n3)c2)CC1` reads 1.21 ± 0.03. Next, `O=C(Nc1ccc(-c2ccnc(Nc3ccc(N4CCOCC4)cc3)n2)cc1)C1CCCN1` (stereo not drawn): 0.443 ± 0.1; `Cc1ccc(NC(=O)c2ccc(CN3CCN(C)CC3)cc2)cc1Nc1nc(-c2cccnc2)cs1` [Masitinib (AB1010)]: 0.67 ± 0.12.

`Cn1c(=O)c(F)c(Nc2ccc(I)cc2F)c2c(=O)n(C[C@@H](O)CO)cnc21`: the relative cell viability was found to be 0.71 ± 0.017.

On to `NC(=O)c1ncn([C@@H]2O[C@H](CO)[C@@H](O)[C@H]2O)c1N` [AICAR (Acadesine)], for which the relative cell viability came out at 1.03 ± 0.011. The result for `OC(c1cc(-c2ccc(Cl)cc2)nc2ccccc12)C1CCCCN1` (stereo not drawn) [Vacquinol-1] reads 0.0533 ± 0.035. The result for `OCCn1cc(-c2ccc3c(c2)CC/C3=N\O)c(-c2ccncc2)n1` reads 0.687 ± 0.13.

Take `NC1(c2ccc(-c3nc4ccn5c(=O)[nH]nc5c4cc3-c3ccccc3)cc2)CCC1`: the relative cell viability amounted to 0.467 ± 0.1. Next, `C[C@H](Nc1ncnc2[nH]cnc12)c1cc2ccc(F)cc2nc1-c1ccccn1`: 0.59 ± 0.18; `CCc1cncnc1N1CCN(Cc2nc3ccc(C(F)(F)F)cc3[nH]2)CC1`: 0.653 ± 0.083; `C=CC(=O)Nc1ccc(CN2C(=O)N(c3cc(OC)cc(OC)c3)Cc3cnc(Nc4ccc(N5CCN(C)CC5)cc4)nc32)cc1`: 0.56 ± 0.01. Next, `COc1cc(OC)c(/C=C/S(=O)(=O)Cc2ccc(OC)c(NCC(=O)O)c2)c(OC)c1`: 0.7 ± 0.026.

For `COc1cc(N2CCC(N)CC2)ccc1Nc1ncc(Cl)c(-c2c[nH]c3ccccc23)n1`, the relative cell viability worked out at 0.24 ± 0.062. Next, `N#CC1(c2ccc(NC(=O)c3cccnc3NCc3ccncc3)cc2)CCCC1` [Apatinib]: 0.643 ± 0.046. The result for `Cc1nc(Nc2n[nH]c3c2CN(C(=O)N[C@H](CN(C)C)c2ccccc2)C3(C)C)c2sccc2n1` reads 0.557 ± 0.032; that for `Cc1ccc(C(=O)Nc2ccc(CN3CCN(C)CC3)c(C(F)(F)F)c2)cc1C#Cc1cnc2[nH]ncc2c1` [GZD824 Dimesylate], 0.553 ± 0.031; that for `Cc1[nH]c(/C=C2\C(=O)Nc3ccc(S(=O)(=O)N(C)c4cccc(Cl)c4)cc32)c(C)c1C(=O)N1CCN(C)CC1`, 0.547 ± 0.075.

Regarding `Cc1cc(Nc2cc(CN3CCOCC3)c3nc(C)c(Cc4ccc(Cl)cc4F)n3n2)n[nH]1`, the relative cell viability came to 0.383 ± 0.095. The result for `CNC(=O)c1nn(C)c2c1C(C)(C)Cc1cnc(Nc3ccc(N4CCN(C)CC4)cc3)nc1-2` reads 0.723 ± 0.16. Turning to `Cc1cnc(NC(=O)Nc2cc(Br)c(C)cc2OC[C@@H]2CNCCO2)cn1`, the relative cell viability was determined as 0.447 ± 0.17.

Consider `Cc1cc(N2CCOCC2)cc2[nH]c(-c3c(NC[C@@H](O)c4cccc(Cl)c4)cc[nH]c3=O)nc12`, for which the relative cell viability was determined as 0.987 ± 0.15.
